In PubChem BioAssay (Tox21):
“And” between values parts separate entries of the source, which are not always exact repeats. Equal values may be shown once. The source holds several records for some structures; these can differ, active in one and inactive in another. The source made the active and inactive calls. Where a call stands in place of a potency, no number is given. Unless noted, calls follow the shape of the dose curve; as a rule, active = well fitted curve in the direction sought with a large enough effect in the repeat runs; inconclusive = weak or mixed curves; inactive = no such curve, though single readings can be large; an effect the other way counts as inactive or inconclusive.

How the values were obtained:
[1] = qHTS assay to identify small molecule antagonists of the glucocorticoid receptor (GR) signaling pathway - cell viability counter screen (AID 720693); also: nearly all actives have a fitted effect of over 55% in size; also: potency is read from the fitted curve at half-maximal effect
[2] = qHTS assay for identifying genotoxic compounds that show differential cytotoxicity against isogenic chicken DT40 cell lines with known DNA damage response pathways - wild type cell line (AID 743012); also: nearly all actives have a fitted effect of over 60% in size; also: potency is read from the fitted curve at half-maximal effect
In short: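 Quantitative HTS on parental DT40 cells: 40 h compound treatment at 37 C/5% CO2, with viability then determined by CellTiter-Glo luminescence. Values serve as the DNA repair-proficient reference for differential cytotoxicity.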

[3] = qHTS assay for identifying genotoxic compounds that show differential cytotoxicity against isogenic chicken DT40 cell lines with known DNA damage response pathways - Rad54/Ku70 mutant cell line (AID 743015); also: nearly all actives have a fitted effect of over 60% in size; also: potency is read from the fitted curve at half-maximal effect
[4] = qHTS assay to identify small molecule antagonists of the androgen receptor (AR) signaling pathway - cell viability counter screen (AID 743033; also: nearly all actives have a fitted effect of over 45% in size)
[5] = qHTS assay to identify small molecule antagonists of the androgen receptor (AR) signaling pathway using the MDA cell line - cell viability counter screen (AID 743041; also: nearly all actives have a fitted effect of over 45% in size)
In short: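 R1881-driven MDA-kb2 AR-luc cells, 3,000/well, were dosed with library compounds for 16 h; cell health came from CellTiter-Fluor fluorescence in the reporter wells.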

[6] = qHTS assay to identify small molecule antagonists of the thyroid receptor (TR) signaling pathway - cell viability counter screen (AID 743064); also: nearly all actives have a fitted effect of over 50% in size; also: potency is read from the fitted curve at half-maximal effect
In short: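 Viability of T3-stimulated (1 nM final) GH3.TRE-Luc cells is measured by CellTiter-Fluor fluorescence after 23.5 h compound exposure at 37 °C plus 30 min reagent incubation.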

[7] = qHTS assay to identify small molecule antagonists of the thyroid receptor (TR) signaling pathway (AID 743065); also: nearly all actives have a fitted effect of over 55% in size; also: potency is read from the fitted curve at half-maximal effect
In short: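 Antagonism measured as loss of luciferase signal in GH3 cells stably carrying a TRE-luciferase reporter, co-treated with compound and T3 (1 nM final) for 23.5 h at 37 C. Viability was read in the same well by CellTiter-Fluor.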

[8] = tested on: thyroid hormone receptor (rat, GH3 cells); test: qHTS assay to identify small molecule agonists of the thyroid receptor (TR) signaling pathway (AID 743066; calls by dose curve)
[9] = molecular target: Estrogen receptor (Homo sapiens) (UniProt P03372); test: qHTS assay to identify small molecule antagonists of the estrogen receptor alpha (ER-alpha) signaling pathway (AID 743069; active = well fitted curve in the direction sought with a large enough effect in the signal ratio in the repeat runs, not every such curve was filed as active; inconclusive = weak or mixed curves, or effect the other way; inactive = no such curve, though single readings can be large or run the other way; the % refers to the signal ratio; also: potency is read from the fitted curve at half-maximal effect)
Chain of Estrogen receptor (Homo sapiens) (P03372 whole entry, looked up): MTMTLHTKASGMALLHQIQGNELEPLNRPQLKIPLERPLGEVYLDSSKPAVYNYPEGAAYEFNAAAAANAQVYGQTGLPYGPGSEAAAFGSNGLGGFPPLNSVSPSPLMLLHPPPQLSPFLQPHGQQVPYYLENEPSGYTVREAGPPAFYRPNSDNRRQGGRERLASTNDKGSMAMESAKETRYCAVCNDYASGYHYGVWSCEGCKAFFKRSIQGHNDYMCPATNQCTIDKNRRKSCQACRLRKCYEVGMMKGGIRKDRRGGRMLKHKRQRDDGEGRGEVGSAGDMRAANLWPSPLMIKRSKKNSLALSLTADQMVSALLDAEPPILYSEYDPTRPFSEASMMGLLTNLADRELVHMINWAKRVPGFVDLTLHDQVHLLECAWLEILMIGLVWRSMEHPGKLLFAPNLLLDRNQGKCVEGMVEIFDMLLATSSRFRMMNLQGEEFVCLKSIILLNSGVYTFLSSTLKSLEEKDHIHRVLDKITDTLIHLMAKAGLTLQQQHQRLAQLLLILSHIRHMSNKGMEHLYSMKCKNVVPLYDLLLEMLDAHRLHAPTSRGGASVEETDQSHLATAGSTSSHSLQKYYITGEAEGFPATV
In short: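 Compound effects are measured against 17beta-estradiol stimulation in HEK293 cells with a UAS-controlled beta-lactamase reporter for ER-alpha. Exposure lasts 18 hr at 37C; LiveBLAzer B/G FRET substrate follows for 2 hr at room temperature.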

[10] = qHTS assay to identify small molecule antagonists of the estrogen receptor alpha (ER-alpha) signaling pathway - cell viability counter screen (AID 743074; calls by dose curve;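 also: HEK293 cells carrying ER-alpha-UAS-bla reporter stimulated with 17beta-estradiol; nearly all actives have a fitted effect of over 45% in size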)
[11] = molecular target: Estrogen receptor (Homo sapiens) (UniProt P03372); test: qHTS assay to identify small molecule agonists of the estrogen receptor alpha (ER-alpha) signaling pathway (AID 743075; calls by dose curve; also: potency is read from the fitted curve at half-maximal effect)
[12] = molecular target: Estrogen receptor (Homo sapiens) (UniProt P03372); test: qHTS assay to identify small molecule agonists of the estrogen receptor alpha (ER-alpha) signaling pathway using the BG1 cell line (AID 743079); also: nearly all actives have a fitted effect of over 20% in size; also: potency is read from the fitted curve at half-maximal effect
[13] = qHTS assay to identify small molecule antagonists of the estrogen receptor alpha (ER-alpha) signaling pathway using the BG1 cell line (AID 743080; calls by dose curve;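 also: BG1 cells stimulated with 17beta-estradiol alongside compound; nearly all actives have a fitted effect of over 25% in size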; also: potency is read from the fitted curve at half-maximal effect)
In short: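 Readout is ONE-Glo luminescence, taken 30 min at room temperature after reagent addition, preceded by a CellTiter-Fluor viability read; BG1-Luc-4E2 cells had received compound and 17beta-estradiol for 21.5 h at 37 C.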

[14] = qHTS assay to identify small molecule antagonists of the estrogen receptor alpha (ER-alpha) signaling pathway using the BG1 cell line - cell viability counter screen (AID 743081);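 also: compound given together with 17beta-estradiol as the ER stimulus; nearly all actives have a fitted effect of over 45% in size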; also: potency is read from the fitted curve at half-maximal effect
Aromatase (Homo sapiens) = Aromatase (Homo sapiens) (UniProt P11511); test: qHTS assay to identify aromatase inhibitors (AID 743083); also: nearly all actives have a fitted effect of over 55% in size; also: potency is read from the fitted curve at half-maximal effect
Chain of Aromatase (Homo sapiens) (P11511 whole entry, looked up): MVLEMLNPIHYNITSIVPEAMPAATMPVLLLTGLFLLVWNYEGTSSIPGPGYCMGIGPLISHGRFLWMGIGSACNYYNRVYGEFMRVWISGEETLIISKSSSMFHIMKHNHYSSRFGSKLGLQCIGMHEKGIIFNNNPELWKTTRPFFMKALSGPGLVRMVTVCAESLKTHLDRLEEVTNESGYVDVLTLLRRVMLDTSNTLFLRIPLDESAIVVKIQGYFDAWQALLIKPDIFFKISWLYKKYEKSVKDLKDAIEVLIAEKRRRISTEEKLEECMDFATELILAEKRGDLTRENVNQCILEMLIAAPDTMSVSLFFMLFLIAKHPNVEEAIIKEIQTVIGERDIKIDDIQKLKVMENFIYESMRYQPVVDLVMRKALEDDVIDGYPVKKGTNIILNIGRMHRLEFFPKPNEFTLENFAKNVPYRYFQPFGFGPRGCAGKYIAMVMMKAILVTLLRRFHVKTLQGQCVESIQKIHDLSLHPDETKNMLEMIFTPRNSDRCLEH

[15] = qHTS assay for identifying genotoxic compounds that show differential cytotoxicity against isogenic chicken DT40 cell lines with known DNA damage response pathways - Rev3 mutant cell line (AID 743014); also: potency is read from the fitted curve at half-maximal effect; nearly all actives have a fitted effect of over 55% in size
[16] = molecular target: Androgen receptor (Homo sapiens) (UniProt P10275); test: qHTS assay to identify small molecule antagonists of the androgen receptor (AR) signaling pathway (AID 743035; active = well fitted inhibition curve with a large enough effect in the signal ratio in the repeat runs, not every such curve was filed as active; inconclusive = weak or mixed curves, or effect the other way; inactive = no such curve, though single readings can be large or run the other way; the % refers to the signal ratio)
Chain of Androgen receptor (Homo sapiens) (P10275 whole entry, looked up): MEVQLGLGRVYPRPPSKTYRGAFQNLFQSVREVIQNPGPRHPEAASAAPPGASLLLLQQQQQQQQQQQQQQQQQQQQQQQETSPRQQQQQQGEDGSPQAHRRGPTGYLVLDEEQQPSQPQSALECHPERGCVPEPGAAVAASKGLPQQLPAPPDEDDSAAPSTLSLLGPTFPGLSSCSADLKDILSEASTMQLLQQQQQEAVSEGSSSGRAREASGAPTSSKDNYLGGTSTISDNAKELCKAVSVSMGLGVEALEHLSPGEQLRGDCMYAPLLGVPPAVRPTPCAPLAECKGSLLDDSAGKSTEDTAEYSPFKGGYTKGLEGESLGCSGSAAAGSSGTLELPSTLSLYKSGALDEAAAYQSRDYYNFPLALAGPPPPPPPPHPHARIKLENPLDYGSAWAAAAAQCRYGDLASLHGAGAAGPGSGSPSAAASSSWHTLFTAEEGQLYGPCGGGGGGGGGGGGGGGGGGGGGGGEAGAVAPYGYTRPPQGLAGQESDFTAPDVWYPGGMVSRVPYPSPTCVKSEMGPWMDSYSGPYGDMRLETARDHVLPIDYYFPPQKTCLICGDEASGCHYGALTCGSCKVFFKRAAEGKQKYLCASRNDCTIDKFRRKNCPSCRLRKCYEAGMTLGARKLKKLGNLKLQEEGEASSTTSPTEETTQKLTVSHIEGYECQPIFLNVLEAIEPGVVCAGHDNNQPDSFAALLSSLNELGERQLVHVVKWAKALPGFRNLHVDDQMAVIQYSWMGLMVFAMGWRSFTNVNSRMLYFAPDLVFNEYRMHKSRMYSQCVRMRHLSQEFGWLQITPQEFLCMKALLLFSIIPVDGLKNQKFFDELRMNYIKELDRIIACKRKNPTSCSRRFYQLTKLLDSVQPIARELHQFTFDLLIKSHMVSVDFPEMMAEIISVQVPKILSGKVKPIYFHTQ
In short: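 Cell line: GeneBLAzer AR-UAS-bla GripTite (HEK293). Stimulus: R1881 added after compound. Exposure: 16 h, 37C, 5% CO2. Readout: LiveBLAzer B/G FRET fluorescence after 2 h at room temperature.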

[17] = molecular target: Androgen receptor (Homo sapiens) (UniProt P10275); test: qHTS assay to identify small molecule agonists of the androgen receptor (AR) signaling pathway using the MDA cell line (AID 743040; also: nearly all actives have a fitted effect of over 20% in size; also: potency is read from the fitted curve at half-maximal effect)
In short: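 After a 5 h incubation at 37C and 0% CO2, MDA-kb2 reporter cells were dosed with compounds in DMSO and kept 16 h under the same conditions. Luciferase activity was then read as luminescence with ONE-Glo.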

[18] = molecular target: Androgen receptor (Homo sapiens) (UniProt P10275); test: qHTS assay to identify small molecule antagonists of the androgen receptor (AR) signaling pathway using the MDA cell line (AID 743042; also: nearly all actives have a fitted effect of over 55% in size)
In short: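 Antagonist mode: compounds plus R1881 agonist added to MDA-kb2 AR-luc cells, incubated 16 h at 37C. Luciferase reporter luminescence quantified, with multiplexed CellTiter-Fluor readout for cell viability.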

[19] = molecular target: Androgen receptor (Homo sapiens) (UniProt P10275); test: qHTS assay to identify small molecule agonists of the androgen receptor (AR) signaling pathway (AID 743036; active = well fitted activation curve with a large enough effect in the signal ratio in the repeat runs, with a control signal flat, not every such curve was filed as active; inconclusive = weak or mixed curves, or effect the other way; inactive = no such curve, though single readings can be large or run the other way; the % refers to the signal ratio)
In short: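 Screening used 2,000 AR-bla HEK293 cells per well, treated 16 h at 37C with test compounds in DMSO alongside positive and DMSO-only controls; beta-lactamase activity was then read by LiveBLAzer B/G FRET fluorescence after 2 h at room temperature.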

SMILES | Potency [1] | Potency [2] | Potency [3] | Potency [4] | Potency [5] | Potency [6] | Potency [7] | Potency [8] | Potency [9] | Potency [10] | Potency [11] | Potency [12] | Potency [13] | Potency [14] | Potency (Aromatase (Homo sapiens)) | Potency [15] | Potency [16] | Potency [17] | Potency [18] | Potency [19]
Nc1cccc(S(=O)(=O)c2cccc(N)c2)c1 | inactive | 61.1 µM (active) | 61.1 µM (active) | inactive | inactive | inactive | inactive | inactive | inactive | inactive | inactive | inactive | inactive | inactive | inactive |  |  |  |  | 
Cn1c(=O)cc(Oc2ccc(F)cc2F)c2cnc(NCC(C)(C)O)nc21 | inactive | inactive | 27.3 µM (active) | inactive | inactive | inactive | inactive | inactive | inactive | inactive | inactive |  | 19.3 µM (active) | inactive | inactive |  |  |  |  | 
CCN(CC)CCNc1ccc(CNC=O)c2sc3ccc(OC)cc3c(=O)c12 | 38.9 µM (active) | 8.63 µM (active) |  |  | inactive | 8.63 µM (active) | 24.3 µM (active) |  |  | inactive | 4.36 µM [inconclusive] (active) | 2.73 µM (active) |  | 4.86 µM (active) | 38.6 µM (active) | 9.69 µM (active) |  |  |  | 
O=C(O)c1ccc(S(=O)(=O)O)cc1C(=O)O | inactive | inactive | inactive | inactive |  | inactive | inactive | inactive | inactive | inactive | inactive | inactive | inactive | inactive | inactive |  |  |  |  | 
C/C(=C(\CCOP(=O)(O)O)SC(=O)c1ccccc1)N(C=O)Cc1cnc(C)nc1N | inactive | inactive | inactive | inactive | inactive | inactive | inactive | inactive | inactive | inactive | inactive | inactive | inactive | inactive | inactive |  | inactive | 12.7 µM (active) | inactive | 
O=C(NCCO[N+](=O)[O-])c1cccnc1 | inactive | inactive | inactive | inactive | inactive | inactive | inactive | inactive |  | inactive |  |  |  | inactive | inactive |  |  |  |  | 
CCn1cc(C(=O)O)c(=O)c2cnc(N3CCNCC3)nc21 | inactive | inactive | inactive | inactive |  | inactive | inactive | inactive |  | inactive |  |  |  | inactive | inactive |  |  |  |  | 
CC(=O)NO | inactive | inactive | inactive | inactive | inactive | inactive | inactive | inactive |  | inactive |  |  |  | inactive | inactive |  | inactive | inactive | inactive | inactive
CC(CSC(=O)c1ccccc1)C(=O)N1C[C@@H](Sc2ccccc2)C[C@H]1C(=O)O (stereo partly drawn) | inactive | inactive | inactive | inactive | inactive | inactive | inactive | inactive | inactive | inactive | inactive | inactive | inactive | inactive | inactive |  |  |  |  | 
CCc1c(C(=O)NN2CCCCC2)nn(-c2ccc(Cl)cc2Cl)c1-c1ccc(Br)cc1 | 12.3 µM (active) | 13.7 µM (active) | 13.7 µM (active) | inactive | inactive | 15.4 µM (active) | 8.63 µM (active) |  | 13.8 µM [inconclusive] (active) | inactive | inactive | 27.3 µM (active) |  | inactive |  |  |  |  |  | 
OCCN1CCN(CCCN2c3ccccc3C=Cc3ccccc32)CC1 | inactive | 5.96 µM (active) and 13.3 µM (active) | 8.41 µM (active) and 26.6 µM (active) | inactive | inactive | 6.68 µM (active) and 7.5 µM (active) | 11.9 µM (active) and 26.6 µM (active) | inactive |  | inactive | inactive | inactive | inactive | 10.6 µM (active) and inactive | inactive |  |  |  |  | 
CCNc1cc(O)ccc1C | inactive | inactive | inactive | inactive | inactive | inactive | inactive | inactive | inactive | inactive | inactive | inactive | inactive | inactive | inactive |  |  |  |  | 
O=[N+]([O-])c1ccc(NCCO)c(OCCO)c1 | inactive | inactive | inactive | inactive |  |  | inactive | inactive |  |  |  |  |  | 68.7 µM (active) | 17.2 µM (active) |  | inactive | inactive | inactive | inactive
CCOC(=O)C1=C[C@]2(CC)CCCN3CCc4c(n1c1ccccc41)[C@@H]32 | inactive | 10.6 µM (active) and 6.68 µM (active) | 16.8 µM (active) and 10.6 µM (active) | inactive |  | 9.44 µM (active) |  |  | inactive | inactive | inactive | inactive | inactive | inactive | inactive |  |  |  |  | 
